PubChem BioAssay (Tox21)
Where “and” joins values, the source holds several entries; their conditions need not be identical. Identical values can stand only once. Results filed as inconclusive are left out. Where a call stands in place of a potency, no number is given. The source holds several records for some structures; these can differ, active in one and inactive in another. Calls of active or inactive are those of the source. Unless noted, calls come from the whole dose curve.

Assays:
[1] = Nuclear factor erythroid 2-related factor 2/antioxidant responsive element (Nrf2/ARE) small molecule agonists: qHTS cell viability counter screen in human keratinocytes (AID 1919968; active = well fitted cell-killing curve with a large enough effect in the repeat runs; note: nearly all actives have a fitted effect of over 55% in size; note: potency is the fitted concentration of half-maximal effect)
Outline: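 HaCaT ARE reporter line, 1,500 cells/well; 5 h settle, 37 C/5% CO2; cpd in DMSO pinned; 23 h exposure; CellTiter-Fluor, 1 h; fluorescence.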

[2] = Nuclear factor erythroid 2-related factor 2/antioxidant responsive element (Nrf2/ARE) small molecule agonists: luciferase reporter gene qHTS assay in human keratinocytes (AID 1919969); note: nearly all actives have a fitted effect of over 35% in size; note: potency is the fitted concentration of half-maximal effect
[3] = biological target: Gonadotropin-releasing hormone receptor (Homo sapiens) (UniProt P30968); assay: Human gonadotropin-releasing hormone receptor (GnRHR) small molecule agonists, calcium flux assay in GnRHR-HEK293 cells (AID 1920063); note: nearly all actives have a fitted effect of over 35% in size
Outline: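 GnRHR-HEK293, 1500 cells/well, 18 h 37 C/5% CO2; Ca dye 1 h 37 C; cpd pinned (DMSO), agonist mode; kinetic FL 480/540, 3 min, 1 s reads; 15 conc, n=3.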

[4] = G protein-coupled receptor (GPCR) small molecule agonists, calcium flux assay: HEK293 wild type cell line counter screen (AID 1920065)
Outline: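 Kinetic fluorescence at Ex/Em 480/540, recorded every second over 3 min, served as the read-out after compound addition. Each compound was tested at 15 concentrations in triplicate on cells pre-loaded with calcium dye for 1 h.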

[5] = p53 small molecule agonists, cell-based qHTS assay with human liver microsomes (AID 1963577);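 note: p53 response element beta-lactamase reporter cells with liver microsomes plus NADPH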
Outline: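 p53RE-bla cells; 5 h settle, 37 C/5% CO2; cpd + HLM 0.5 mg/mL + NADPH 0.5 mg/mL (final); 16 h 37 C; LiveBLAzer 2 h RT dark; fluorescence readout.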

[6] = p53 small molecule agonists, cell-based qHTS assay with human liver microsomes: qHTS cell viability counter screen (AID 1963579); note: nearly all actives have a fitted effect of over 45% in size; note: potency is the fitted concentration of half-maximal effect
Outline: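 Luminescent CellTiter-Glo read-out, 30 min at room temperature, gauged cytotoxicity in p53RE-bla cells exposed 16 h at 37 C to DMSO-dissolved compounds with metabolic activation by human liver microsomes and NADPH, each 0.5 mg/mL final.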

[7] = p53 small molecule agonists, cell-based qHTS assay with rat liver microsomes: qHTS cell viability counter screen (AID 1963580); note: nearly all actives have a fitted effect of over 45% in size; note: potency is the fitted concentration of half-maximal effect
Outline: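 HCT-116 p53RE-bla, 4,000 cells/well, 5 h pre-incubation; cpd + rat liver microsomes 0.5 mg/mL + NADPH 0.5 mg/mL (final); 16 h, 37 C; CellTiter-Glo, 30 min RT; luminescence.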

[8] = p53 small molecule agonists, cell-based qHTS assay: qHTS cell viability counter screen (AID 1963581); note: nearly all actives have a fitted effect of over 45% in size; note: potency is the fitted concentration of half-maximal effect
Outline: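 HCT-116 p53RE-bla cells, 4,000/well, plated 5 h before compound pin transfer; 16 h at 37 C; bla substrate 2 h RT; then CellTiter-Glo, 30 min RT, luminescence.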

[9] = p53 small molecule agonists, cell-based qHTS assay (AID 1963582; active = well fitted activation curve with a large enough effect in the signal ratio in the repeat runs, not every such curve was filed as active; the % refers to the signal ratio; note: potency is the fitted concentration of half-maximal effect)
Outline: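 Reporter line: p53RE-bla. Pre-incubation 5 h, 37 C, 5% CO2; compound (DMSO, pin tool) 16 h, 37 C; B/G FRET substrate 2 h RT; fluorescence intensity read.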

[10] = cAMP Responsive Elements (CRE) small molecule agonists, cell-based qHTS assay (AID 1963590)
Outline: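 HEK 293T CRE-bla, 2,000 cells/well, 18 h preincubation 37 C/5% CO2; cpds (DMSO) pinned, 3 h; LiveBLAzer B/G FRET substrate, 2 h RT.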

[11] = cAMP Responsive Elements (CRE) small molecule antagonists, cell-based qHTS assay (AID 1963591; active = well fitted inhibition curve with a large enough effect in the signal ratio in the repeat runs, not every such curve was filed as active; the % refers to the signal ratio)
Outline: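 Beta-lactamase reporter read by FRET substrate (LiveBLAzer B/G) after 2 h at room temperature. CRE-bla HEK293T cells had received compound plus 0.25 uM (final) NKH477 for 3 h at 37 °C.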

[12] = biological target: Beta-2 adrenergic receptor (Homo sapiens) (UniProt P07550); assay: Adrenergic beta2 receptor (ADRB2) small molecule antagonists, cell-based qHTS assay (AID 1963592); note: series mostly up to about 92 µM; nearly all actives have a fitted effect of over 50% in size
Outline: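 Cells (CHO, stable ADRB2 overexpression) incubated 18-20hr at 37C; compounds added from DMSO; agonist mix (1nM isoproterenol, 100uM IBMX, 25uM Ro-20-1724) added; 0.5hr RT; d2-cAMP and anti-cAMP-cryptate added; 1hr RT; 665/615 nm read.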

[13] = biological target: D(2) dopamine receptor (Homo sapiens) (UniProt P14416); assay: Dopamine D2 receptor (DRD2) small molecule agonists, cell-based qHTS assay (AID 1963594); note: nearly all actives have a fitted effect of over 35% in size
Outline: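 cAMP accumulation in DRD2-HEK293 cells measured by HTRF after 1 h detection; compounds added 10 min before NKH477 (200nM […]) forskolin-analogue stimulation, 30 min at room temperature, with Ro20-1724 present at 0.1 mM final.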

[14] = biological target: D(2) dopamine receptor (Homo sapiens) (UniProt P14416); assay: Dopamine D2 receptor (DRD2) small molecule antagonists, cell-based qHTS assay (AID 1963595; active = well fitted inhibition curve with a large enough effect in the signal ratio in the repeat runs, with a control signal flat; the % refers to the signal ratio)
Outline: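 Antagonist mode in DRD2-HEK293 cells: after compound addition with 0.1 mM Ro20-1724, cells received quinpirole (12 nM) and NKH477 (200 nM) for 30 min at room temperature; HTRF cAMP read after 1 h detection.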

[15] = biological target: 5-hydroxytryptamine receptor 2A (Homo sapiens) (UniProt P28223); assay: 5-hydroxytryptamine receptor 2A (HTR2A) small molecule antagonists, cell-based qHTS assay (AID 1963586); note: nearly all actives have a fitted effect of over 45% in size; note: potency is the fitted concentration of half-maximal effect
Outline: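 Antagonist-mode intracellular calcium assay: DOI (4 nM) added after 5 min compound pre-incubation at room temperature to dye-loaded HTR2A-CHO cells. Fluorescence followed for 3 min, sampled every second.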

[16] = biological target: 5-hydroxytryptamine receptor 2A (Homo sapiens) (UniProt P28223); assay: 5-hydroxytryptamine receptor 2A (HTR2A) small molecule agonists, cell-based qHTS assay (AID 1963587); note: nearly all actives have a fitted effect of over 30% in size; note: potency is the fitted concentration of half-maximal effect
Outline: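 Kinetic calcium-flux fluorescence (2 min, 1 sec intervals) after compound addition in agonist mode. HTR2A-CHO cells were cultured 18 h, then dye-loaded 1 h at 37 C.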

[17] = biological target: Muscarinic acetylcholine receptor M1 (Homo sapiens) (UniProt P11229); assay: Cholinergic receptor muscarinic 1 (CHRM1) small molecule agonists, cell-based qHTS assay (AID 1963589); note: nearly all actives have a fitted effect of over 35% in size
Outline: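 Human M1 in stable CHO line; 18 h plating, 1 h dye load 37 C; cpd added (agonist mode); Ca2+ fluorescence kinetic read, 1 s intervals; 15 conc, 3 runs.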

[18] = p53 small molecule agonists, cell-based qHTS assay with rat liver microsomes (AID 1963578)
Outline: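 Rat liver microsome activation: microsomes 0.5 mg/mL, NADPH 0.5 mg/mL final; p53RE-bla cells, 16 h 37 C; LiveBLAzer readout, 2 h RT dark.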

[19] = biological target: Muscarinic acetylcholine receptor M1 (Homo sapiens) (UniProt P11229); assay: Cholinergic receptor muscarinic 1 (CHRM1) small molecule antagonists, cell-based qHTS assay (AID 1963588); note: nearly all actives have a fitted effect of over 40% in size; note: potency is the fitted concentration of half-maximal effect
Outline: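 CHRM1-CHO calcium-flux assay, antagonist mode. Cells were seeded 18 h, dye-loaded 1 h at 37 C and given compound for 5 min at RT, then acetylcholine was added at 50nM. FDSS fluorescence was read 3 min; 15 concentrations, three runs.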

[20] = biological target: Beta-2 adrenergic receptor (Homo sapiens) (UniProt P07550); assay: Adrenergic beta2 receptor (ADRB2) small molecule agonists, cell-based qHTS assay (AID 1963593);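 note: CHO cells stably overexpressing human ADRB2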
Outline: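 CHO cells stably over-expressing ADRB2 were plated overnight at 37C, then dosed with compounds plus a stimulation mix containing 100uM IBMX and 25uM Ro-20-1724 for 0.5hr at room temperature. cAMP was measured by HTRF competition, 1hr.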

Chain of D(2) dopamine receptor (Homo sapiens) (P14416 whole entry, looked up): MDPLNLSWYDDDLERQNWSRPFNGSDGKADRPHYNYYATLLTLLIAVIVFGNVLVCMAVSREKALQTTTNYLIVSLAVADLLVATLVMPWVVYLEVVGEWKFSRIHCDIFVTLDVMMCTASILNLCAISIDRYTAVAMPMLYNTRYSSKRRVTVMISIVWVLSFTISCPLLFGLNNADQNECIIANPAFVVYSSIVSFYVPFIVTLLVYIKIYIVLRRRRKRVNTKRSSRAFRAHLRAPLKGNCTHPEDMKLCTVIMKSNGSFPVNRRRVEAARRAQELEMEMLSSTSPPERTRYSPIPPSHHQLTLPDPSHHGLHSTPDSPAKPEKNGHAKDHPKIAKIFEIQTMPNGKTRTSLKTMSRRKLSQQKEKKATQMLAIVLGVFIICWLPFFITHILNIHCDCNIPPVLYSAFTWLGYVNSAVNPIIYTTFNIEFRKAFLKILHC
Chain of Muscarinic acetylcholine receptor M1 (Homo sapiens) (P11229 whole entry, looked up): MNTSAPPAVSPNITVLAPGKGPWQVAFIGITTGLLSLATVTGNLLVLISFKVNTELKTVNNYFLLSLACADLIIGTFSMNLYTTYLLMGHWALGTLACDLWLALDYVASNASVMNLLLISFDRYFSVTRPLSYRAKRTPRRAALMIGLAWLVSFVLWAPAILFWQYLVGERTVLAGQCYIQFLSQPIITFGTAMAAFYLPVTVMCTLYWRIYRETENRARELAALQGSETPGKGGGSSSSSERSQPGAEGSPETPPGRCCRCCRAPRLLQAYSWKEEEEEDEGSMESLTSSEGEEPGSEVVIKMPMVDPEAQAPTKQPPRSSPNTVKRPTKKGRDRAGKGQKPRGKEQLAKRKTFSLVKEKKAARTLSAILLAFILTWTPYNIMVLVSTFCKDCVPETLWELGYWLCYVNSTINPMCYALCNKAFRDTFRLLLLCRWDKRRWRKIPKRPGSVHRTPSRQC
Chain of Gonadotropin-releasing hormone receptor (Homo sapiens) (P30968 whole entry, looked up): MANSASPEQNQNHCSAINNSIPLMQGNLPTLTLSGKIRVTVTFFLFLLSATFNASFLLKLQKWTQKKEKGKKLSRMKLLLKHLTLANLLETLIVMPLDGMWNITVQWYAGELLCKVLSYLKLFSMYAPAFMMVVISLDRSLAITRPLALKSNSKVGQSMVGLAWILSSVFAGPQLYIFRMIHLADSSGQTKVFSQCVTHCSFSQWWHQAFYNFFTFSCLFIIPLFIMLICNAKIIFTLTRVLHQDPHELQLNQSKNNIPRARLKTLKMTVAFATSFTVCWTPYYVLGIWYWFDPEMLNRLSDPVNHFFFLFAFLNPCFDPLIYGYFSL
Chain of Beta-2 adrenergic receptor (Homo sapiens) (P07550 whole entry, looked up): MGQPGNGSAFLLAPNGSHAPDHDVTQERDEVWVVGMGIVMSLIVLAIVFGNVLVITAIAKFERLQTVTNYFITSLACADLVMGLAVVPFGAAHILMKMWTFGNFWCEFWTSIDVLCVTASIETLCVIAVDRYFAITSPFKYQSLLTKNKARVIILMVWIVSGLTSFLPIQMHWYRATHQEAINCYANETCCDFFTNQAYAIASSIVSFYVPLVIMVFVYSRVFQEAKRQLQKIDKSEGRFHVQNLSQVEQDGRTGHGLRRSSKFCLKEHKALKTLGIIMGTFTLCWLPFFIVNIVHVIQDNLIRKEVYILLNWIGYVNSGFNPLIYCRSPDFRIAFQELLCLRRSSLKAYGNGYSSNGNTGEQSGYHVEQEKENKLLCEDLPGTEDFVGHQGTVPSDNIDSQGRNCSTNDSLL
Chain of 5-hydroxytryptamine receptor 2A (Homo sapiens) (P28223 whole entry, looked up): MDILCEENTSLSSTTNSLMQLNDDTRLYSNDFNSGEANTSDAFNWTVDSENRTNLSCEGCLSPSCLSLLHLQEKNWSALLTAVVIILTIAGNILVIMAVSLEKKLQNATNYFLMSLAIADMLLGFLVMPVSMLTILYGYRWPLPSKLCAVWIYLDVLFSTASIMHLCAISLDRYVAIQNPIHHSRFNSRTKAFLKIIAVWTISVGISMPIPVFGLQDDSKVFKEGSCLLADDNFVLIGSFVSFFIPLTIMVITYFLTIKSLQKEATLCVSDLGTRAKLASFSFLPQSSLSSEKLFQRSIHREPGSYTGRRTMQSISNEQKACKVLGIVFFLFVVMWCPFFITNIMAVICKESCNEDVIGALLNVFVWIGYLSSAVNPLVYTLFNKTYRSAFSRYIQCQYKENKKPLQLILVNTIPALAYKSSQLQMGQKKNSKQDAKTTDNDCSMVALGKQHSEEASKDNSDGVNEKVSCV

Compound | Potency [1] | Potency [2] | Potency [3] | Potency [4] | Potency [5] | Potency [6] | Potency [7] | Potency [8] | Potency [9] | Potency [10] | Potency [11] | Potency [12] | Potency [13] | Potency [14] | Potency [15] | Potency [16] | Potency [17] | Potency [18] | Potency [19] | Potency [20]
c1ccc2c(c1)Nc1ccccc1S2 | inactive | 61.1 µM (active) and inactive | inactive | inactive | inactive | inactive | inactive | inactive | inactive | inactive | inactive | inactive | inactive | inactive |  |  |  |  |  | 
CCOc1ccc(N)cc1 | inactive | inactive | inactive | inactive | inactive | inactive | inactive | inactive | inactive | inactive | inactive | inactive | inactive | inactive | inactive | inactive | inactive |  |  | 
CCOC(=O)C1(c2ccccc2)CCN(CCC(C#N)(c2ccccc2)c2ccccc2)CC1 | inactive | inactive | inactive | inactive | inactive | inactive | inactive |  | 7.93 µM (active) | inactive | inactive | inactive |  | inactive | 0.13 µM (active) | inactive | inactive | inactive | inactive | inactive
CC(C)(C)C(O)(CCc1ccc(Cl)cc1)Cn1cncn1 (configuration not stated) | inactive | inactive | inactive | inactive |  | inactive | inactive | inactive | inactive | inactive | inactive |  | inactive |  |  | inactive | inactive | inactive |  | inactive
Cc1ccc(N=CN(C)C=Nc2ccc(C)cc2C)c(C)c1 | 61.4 µM (active) and inactive | inactive | inactive | inactive | inactive | inactive | inactive |  | inactive | inactive | inactive | inactive | inactive | inactive |  |  |  | inactive |  | inactive
Cc1ncc(CNC(=O)N(CCCl)N=O)c(N)n1 | inactive | inactive | inactive | inactive | inactive | inactive |  | inactive | inactive | inactive | inactive | inactive | inactive | inactive | inactive | inactive | inactive | inactive | inactive | inactive
CCOCN(C(=O)CCl)c1c(C)cccc1CC | inactive | 25.8 µM (active) and 68.6 µM (active) | inactive |  | inactive | inactive |  | inactive |  |  |  | inactive | inactive | inactive | inactive | inactive | inactive | inactive |  | 
O=C([O-])c1ccccn1.O=C([O-])c1ccccn1.O=C([O-])c1ccccn1.[Cr+3] | inactive | inactive |  | inactive | inactive | inactive | inactive | inactive | inactive | inactive | inactive | inactive | inactive | inactive | inactive | inactive | inactive | inactive | inactive | inactive
N#CCCCCC#N | inactive | inactive | inactive | inactive |  | inactive | inactive | inactive | inactive | inactive | inactive | inactive | inactive | inactive | inactive | inactive | inactive | inactive | inactive | inactive
CCOP(=S)(OCC)Oc1nc(Cl)c(Cl)cc1Cl | inactive | 27.4 µM (active) and 61.1 µM (active) | inactive | inactive | inactive | inactive | inactive | inactive | inactive |  |  | inactive | inactive | inactive | inactive | inactive | inactive |  | inactive | inactive
O=[N+]([O-])c1cccc(O)c1 | inactive | inactive | inactive | inactive | inactive |  | inactive | inactive | inactive | inactive | inactive | inactive | inactive | inactive | inactive | inactive | inactive | inactive | inactive | 
CCOP(=O)(O)OCC (tested in a mixture with another compound) | inactive and 24.1 µM (active) | inactive | inactive | inactive |  | inactive and 36.1 µM (active) | inactive and 36.1 µM (active) | inactive and 28.6 µM (active) |  | inactive | inactive | inactive | inactive | inactive | inactive | inactive and 19.3 µM (active) | inactive |  | inactive and 1.48 µM (active) | inactive
CNC(=O)NC(O)C(Cl)(Cl)Cl (configuration not stated) | inactive | inactive | inactive | inactive |  | inactive | inactive | inactive | inactive | inactive | inactive | inactive | inactive |  |  | inactive | inactive | inactive | inactive | inactive
O=[N+]([O-])c1ccc(Oc2ccc(Cl)cc2Cl)cc1 | inactive | inactive | inactive | inactive | inactive | inactive | inactive | inactive |  | inactive | inactive | inactive | inactive | inactive | inactive | inactive | inactive | inactive | inactive | inactive
